Assay outcomes as filed in PubChem.
TsaE inh: inhibitors of E. coli YjeE (TsaE) | P0AF67 | purified YjeE enzyme, qHTS inhibition assay | actives 0.05% (n = 71,000) | Potency, µM
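Purified YjeE (10 uM) with BODIPY Texas Red-labeled ADP probe (2 uM); compounds pin-transferred, 15 min at room temperature. Binding inhibition read as decreased fluorescence polarization; ADP titration as control.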
BRCT PPI red: inhibitors of human BRCA1 BRCT-phosphoprotein interaction (red fluorophore). BRCT-phosphopeptide binding, red fluorescence polarization. actives 0.03% (n = 75,000). P38398. Potency, µM (doses to about 76.9 µM), inactives show at the top dose activity change, negative = inhibition, hits mostly inhibitors; further: on the % scale 0 is the no-effect control and ±100 the full control effect
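Rhodamine-labelled pBACH1 10-mer (100 nM) bound to BRCT domain (100 nM) at pH 7.3; compounds incubated 12 min room temperature, polarization read. Free peptide defines full inhibition; unlabelled decapeptide titrated as control.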
ALOX15 inhib: inhibitors of human 15-lipoxygenase (ALOX15). purified 15hLO-1, xylenol orange hydroperoxide absorbance. P16050. actives 1.4% (n = 74,000). Potency, µM (series often up to 57.1 µM), for inactives: top-dose activity change, negative = inhibition, actives largely listed as inhibitors; further: potency means the concentration at half of the fitted maximal effect; on the % scale 0 is the no-effect control and ±100 the full control effect; nearly all actives have a fitted effect of over 55% in size
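Purified human 15hLO-1 (40 nM) in 25 mM Hepes pH 7.5, 0.01% Triton X-100, preincubated 15 min RT with compound, then 50 uM arachidonic acid for 6 min. Hydroperoxide read by ferrous/xylenol orange, 30 min; 573/405 nm absorbance ratio gave progress.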
Pol III holo inh: blocks replication by bacterial DNA polymerase III holoenzyme | reconstituted DNA polymerase III holoenzyme replication, biochemical | Potency, µM (doses to about 57.1 µM), for inactives: at the highest dose activity change, negative = inhibition | actives 0.25% (n = 71,000); further: potency means the concentration at half of the fitted maximal effect; on the % scale 0 is the no-effect control and ±100 the full control effect
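Reconstituted *E. coli* holoenzyme (0.35 nM Pol III, 1 nM beta, 154 nM SSB, 2 nM primase) was preincubated with compound for 15 min at RT. Synthesis on 1.4 nM ssM13Gori ran 35 min, then was stopped with PicoGreen/EDTA and read as dsDNA fluorescence.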
Hsp90 Hop PPI: changes Hsp90-Hop TPR2A binding signal, up or down; AlphaScreen TPR2A-His6 binding biotin-Hsp90 C-terminal peptide; Potency, µM (highest dose often 57 µM), inactives show at the top dose activity change, negative = inhibition; actives 0.44% (n = 71,000); AID 595; active means well fitted curve in either direction with a large enough effect; inconclusive means small, poorly fitted or top-dose-only effect, or another doubt; further: potency means the concentration at half of the fitted maximal effect; on the % scale 0 is the no-effect control and ±100 the full control effect
BRCT PPI green: blocks human BRCA1 BRCT binding to phosphopeptide, green readout. P38398. BRCA1 BRCT-phosphopeptide binding, green fluorescence polarization. Potency, µM (top dose mostly 76.9 µM), for inactives: at the highest dose activity change, negative = inhibition, actives largely listed as inhibitors. actives 0.05% (n = 75,000). AID 875;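 further: potency means the concentration at half of the fitted maximal effect; plate controls were peptide without protein for full effect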
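Fluorescence polarization: His-tagged BRCT (~35 kDa BRCA1 C-terminus, 250 nM) bound to 100 nM fluorescein-labeled phosphorylated 10-aa BACH1 peptide, pH 7.3 phosphate buffer with DTT and Tween 20. Compounds incubated 12 min at room temperature; inhibition read as lowered polarization.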
The depositor's hits bear a star; i = inactive; ? = inconclusive; . = no result shown; [ ] = remark or other dose. Sampled rows, rich in hits. Any-hit rate of the full collection: about 1.9%. Unless noted, the call rests on the fitted dose curve; in most records, active means well fitted curve in the direction sought with a large enough effect; inconclusive means small, poorly fitted or top-dose-only effect, or another doubt; inactive means no such curve, though single readings can be large; an effect the other way counts as inactive or inconclusive.

SMILES | TsaE inh | BRCT PPI red | ALOX15 inhib | Pol III holo inh | Hsp90 Hop PPI | BRCT PPI green
Cc1ccc(C)c(NS(=O)(=O)c2cc(C(=O)O)ccc2Cl)c1 | . | -1% | -5% | . | . | -1%
COc1cccc(O)c1O | . | 0% | 0.79µM* | . | . | -4%
CC1CCN(CC(=O)Nc2sc3c(c2C#N)CCC3)CC1 | i | 0% | 25µM* | -1% | ? | 22%
O=C(NC1CCCCC1)c1ccc(Cc2nc3ccccc3[nH]2)cc1 | . | -1% | -4% | . | . | -1%
COc1cc2cc[n+]3cc4c(OC)c(OC)ccc4cc3c2cc1OC | . | 2% | 1% | . | . | -2%[3.08 µM]
COc1ccc(CC(=O)c2ccc(O)cc2O)cc1 | . | -2% | -13% | . | . | -1%[3.08 µM]
CCOC(=O)C(CCc1ccccc1)NC(C)C(=O)N1C(C(=O)O)CC2CCCC21 (configuration not stated) | . | 0% | 3.2µM* | . | . | -1%
COc1ccc2c(c1)c(=O)oc1cc(OCC(=O)NC3CC3)ccc12 | i | -1% | -2% | 16µM* | -2% | -2%
O=C(O)/C=C\c1c2ccc(=O)c(O)c-2oc2c(O)c(O)ccc12 | ? | ? | 1.6µM* | 0.1µM* | ? | 6.3µM*
CCN(CC)[C@@H](C)C(=O)N1c2ccccc2Sc2ccccc21 | i | . | . | -4% | -3% | .
Cc1cccc2cc3ccc4ccccc4c3cc12 | i | 0%[15.4 µM] | -2%[11.4 µM] | 1%[11.4 µM] | ? | 1%[15.4 µM]
CN1CCN(C(=O)c2cc(-c3ccc(O)cc3)on2)CC1 | i | 0% | 2% | -7% | -1% | -1%
COc1cccc2c1[C@@H]1CN(CCCCn3c(=O)[nH]c4c(sc5ncc(-c6ccccc6)nc54)c3=O)C[C@H]1CO2 | i | -2% | 13% | 15% | ? | -1%
CC1C(NC(=O)/C(=N/OC(C)(C)C(=O)O)c2csc(N)n2)C(=O)N1S(=O)(=O)O (configuration not stated) | . | -1% | -16% | . | . | 2%[3.08 µM]
Nc1nc(-c2cccs2)c(NC(=O)c2ccccc2)s1 | i | 0% | 20µM* | -3% | -19% | 0%
CCOC(=O)c1c(NC(=O)OC)sc2c1CCC2 | i | -1% | -13% | -3% | 9% | 0%
CCOC(=O)Nc1nc(-c2ccccc2)c(C)s1 | i | 1%[15.4 µM] | -11%[11.4 µM] | -9%[11.4 µM] | 0%[11 µM] | 0%[15.4 µM]
CCOc1ccc(NS(=O)(=O)c2ccc(C)c(C(=O)O)c2)cc1 | . | 1% | -1% | . | . | -1%
N#C/C(=C\c1ccc(O)c(O)c1)C(=O)NCCCCc1ccccc1 | i | -4% | 1.6µM* | -12% | -26% | 0%
CN(C)Cc1ccccc1-c1cc(-n2ccnc2)ncn1 | i | 0% | 13µM* | -1% | -10% | -3%
CC1=CC(=O)CC(C)(C)[C@@]1(O)/C=C\C(C)=C\C(=O)O | i | . | . | -4% | 0% | .
COc1ccc(CNc2nc(-c3ccc(C(=O)N(C)C)cc3)nc3ccccc23)c(OC)c1 | i | -1% | ? | -2% | -10% | 3%
COC1=CC(=O)C(C(=O)c2ccccc2)=CC1=O | . | -3% | ? | . | . | -2%
COc1ccc2[nH]cc(CCNc3cc(-c4ccc5c(c4)OCO5)ncn3)c2c1 | i | -2% | 13µM* | -8% | -22% | -4%
O=C(C1CCCN1S(=O)(=O)c1cccc2cccnc12)N1CCc2ccccc2C1 (configuration not stated) | i | -2% | 25µM* | 0% | -5%[2.3 µM] | 0%
CCOC(=O)c1cc(C)[nH]c(=S)c1C#N | i | -1% | 4µM* | -4% | -4% | 0%
CC(C)CNC(=O)COc1ccc2c3c(c(=O)oc2c1)CCC3 | i | 0% | -8% | -2% | -5% | -1%
Cc1nc(N2CCOCC2)c2nc(-c3ccccc3)n(CCN(C)C)c2n1 | i | 1% | 13µM* | 0% | -2% | -2%
COC(=O)c1ccc(CSc2nc(C(F)(F)F)c3c(c2C#N)CCC3)o1 | i | -2% | 20µM* | -8% | 3% | 4%
